Measurements as given in PubChem BioAssay.
Active and inactive are the calls of the source. Unless noted, how the calls were made is not given here.

Tests used:
[1] = resazurin metabolic signal in HepG2 cells – cell-based, resazurin fluorescence, 24 h, PK04 Diversity Set, profiling panel (AID 1172); settings: HepG2 viability, higher = more signal
[2] = budding yeast growth changes without added modifier – OD600, strain BY4716, 24 h, basal condition, primary screen (AID 1173); settings: S. cerevisiae BY4716 growth, OD600, 24 h; higher = more signal, called active from +8 up or from −8 down
[3] = viability profiling in MM1S myeloma cells – cell-based, resazurin fluorescence, basal, 24 h, PK04 Diversity Set, profiling panel (AID 1174); settings: higher = more signal, called active from +8 up or from −8 down;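 further: MM1S multiple myeloma cell line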
[4] = molecular target: Dihydroorotate dehydrogenase (quinone), mitochondrial (Plasmodium falciparum (isolate 3D7)) (UniProt Q08210); assay: inhibition of P. falciparum DHODH – biochemical, C-terminal His tag, absorbance 600 nm, primary screen (AID 1175); settings: PfDHODH enzyme, DCIP absorbance 600 nm; higher = more signal, called active from +8 up or from −8 down;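 further: recombinant parasite enzyme with a five histidine tag at its C terminus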
Dihydroorotate dehydrogenase (quinone), mitochondrial (Plasmodium falciparum (isolate 3D7)), sequence (Q08210 whole entry, looked up): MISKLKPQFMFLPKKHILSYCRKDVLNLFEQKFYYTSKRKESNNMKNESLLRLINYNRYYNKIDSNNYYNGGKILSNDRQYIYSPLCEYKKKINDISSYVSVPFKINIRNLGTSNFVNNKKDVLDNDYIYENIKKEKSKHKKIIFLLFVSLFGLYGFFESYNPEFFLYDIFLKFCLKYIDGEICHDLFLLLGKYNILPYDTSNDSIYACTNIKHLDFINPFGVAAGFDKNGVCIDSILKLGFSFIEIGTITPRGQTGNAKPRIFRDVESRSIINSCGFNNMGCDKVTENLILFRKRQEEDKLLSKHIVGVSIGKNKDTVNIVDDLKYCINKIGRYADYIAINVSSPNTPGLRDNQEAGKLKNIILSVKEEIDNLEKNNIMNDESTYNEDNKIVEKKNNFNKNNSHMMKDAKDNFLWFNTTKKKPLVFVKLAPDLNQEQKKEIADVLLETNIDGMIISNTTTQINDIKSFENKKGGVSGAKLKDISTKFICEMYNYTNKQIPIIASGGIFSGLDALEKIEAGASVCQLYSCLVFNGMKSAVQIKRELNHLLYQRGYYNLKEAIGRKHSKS

[5] = inhibition of PAO1 biofilm formation – strain PAO1, LB-PBS medium, absorbance 600 nm, primary screen (AID 1176); settings: P. aeruginosa PAO1 growth/biofilm, A600, 12 h; higher = more signal
[6] = growth modulation of vineyard yeast isolate – strain RM11-1a, OD600, basal, 24 h, primary screen (AID 1177);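 further: cultures grown under basal conditions with no added stressor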; settings: S. cerevisiae RM11-1a growth, OD600, 24 h; higher = more signal, called active from +8 up or from −8 down
[7] = growth of efflux-deficient E. coli DRC39 – strain DRC39, OD650, 24 h, E. coli filamentation inducers, primary screen (AID 1178);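 further: growth measured as culture turbidity by optical density at 650 nm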; settings: E. coli DRC39 acrAB, higher = more signal, called active from +8 up or from −8 down
[8] = growth of efflux-deficient E. coli DRC39 – strain DRC39, OD650, 48 h, E. coli filamentation inducers, primary screen (AID 1179);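 further: screen aims at cell division blockers that make cells filament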; settings: E. coli DRC39 delta-acrAB growth, higher = more signal, called active from +8 up or from −8 down
[9] = viability profiling in RPMI8226 myeloma cells – cell-based, resazurin fluorescence, basal, 24 h, PK04 Diversity Set, profiling panel (AID 1180); settings: higher = more signal;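 further: RPMI8826 multiple myeloma cell line at 5000 cells per well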
[10] = molecular target: E3 ubiquitin-protein ligase XIAP (Homo sapiens) (UniProt P98170); assay: small molecules binding XIAP protein – biophysical, small-molecule microarray, fluorescence 635 nm, primary screen (AID 1181); settings: higher = more signal;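 further: score merges 667 nm emission and signal to noise over triplicate slides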
E3 ubiquitin-protein ligase XIAP (Homo sapiens), sequence (P98170 whole entry, looked up, the tested form may be a part): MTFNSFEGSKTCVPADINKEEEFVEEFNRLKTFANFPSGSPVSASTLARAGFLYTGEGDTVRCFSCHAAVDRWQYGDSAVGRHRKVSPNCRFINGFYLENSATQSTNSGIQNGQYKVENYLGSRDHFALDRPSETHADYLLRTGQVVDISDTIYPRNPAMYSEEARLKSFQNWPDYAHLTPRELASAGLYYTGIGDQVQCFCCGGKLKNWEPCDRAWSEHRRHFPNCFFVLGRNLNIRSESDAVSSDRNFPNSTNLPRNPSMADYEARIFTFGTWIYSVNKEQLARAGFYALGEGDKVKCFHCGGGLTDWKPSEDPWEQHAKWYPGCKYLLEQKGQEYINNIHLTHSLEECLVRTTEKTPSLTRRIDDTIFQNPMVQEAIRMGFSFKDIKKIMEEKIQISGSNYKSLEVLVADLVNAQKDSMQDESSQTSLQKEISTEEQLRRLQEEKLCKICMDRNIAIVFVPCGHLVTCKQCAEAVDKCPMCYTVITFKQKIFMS

[11] = system: XIP peptide (Xip251-270) binding; assay: XIP fragment 251-270 binding compounds – biochemical, small-molecule microarray, fluorescence 635/667 nm, 0.1 µg/mL protein, primary screen (AID 1182); settings: fluorescent protein binding, 635 nm, higher = more signal, called active from +8 up or from −8 down
XIP peptide (Xip251-270) = assay: compounds binding XIP fragment 251-270 – biochemical, small-molecule microarray, fluorescence 635/667 nm, 0.5 µg/mL protein, primary screen (AID 1183); settings: fluorescence 635 nm, higher = more signal
[12] = blood-stage malaria parasite viability loss – strain 3D7, DAPI fluorescence, 100 nL, primary screen (AID 1184);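 further: parasites grown inside human red blood cells in medium with human serum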; settings: P. falciparum 3D7 growth, 3 d, higher = more signal
[13] = molecular target: Homeobox protein Hox-A13 (Mus musculus) (UniProt Q62424); assay: disruptors of Hoxa13 oligonucleotide interaction – biochemical, fluorescence polarization, labeled oligonucleotide, primary screen (AID 1185); settings: Hoxa13:DNA binding, 15 min, higher = more signal, called active from +8 up or from −8 down
Homeobox protein Hox-A13 (Mus musculus), sequence (Q62424 whole entry, looked up): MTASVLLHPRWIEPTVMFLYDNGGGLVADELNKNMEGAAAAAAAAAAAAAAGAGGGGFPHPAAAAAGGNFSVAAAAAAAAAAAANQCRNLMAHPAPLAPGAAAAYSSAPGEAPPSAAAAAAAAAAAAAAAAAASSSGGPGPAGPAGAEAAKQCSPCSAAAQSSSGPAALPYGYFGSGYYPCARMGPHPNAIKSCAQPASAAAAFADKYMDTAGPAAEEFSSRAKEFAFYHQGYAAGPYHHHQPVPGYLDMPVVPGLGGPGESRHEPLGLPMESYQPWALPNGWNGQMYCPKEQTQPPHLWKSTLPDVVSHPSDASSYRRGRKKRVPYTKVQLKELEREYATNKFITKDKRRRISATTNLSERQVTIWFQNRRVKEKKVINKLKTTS

[14] = blockers of DNA damage checkpoint Chk1 activation – imaging, HeLa, hydroxyurea, phospho-Chk1 antibody, percent positive cells, primary screen (AID 1186); settings: hydroxyurea-induced phospho-Chk1 immunofluorescence imaging, higher = more signal
[15] = blockers of DNA damage checkpoint Chk1 activation – imaging, HeLa, hydroxyurea, phospho-Chk1 nuclear intensity, primary screen (AID 1187); settings: hydroxyurea-induced phospho-Chk1 immunofluorescence imaging, higher = more signal

SMILES: CC(C)N1CC=CC23O[C@@H]4C=CCOC(=O)[C@@H]4[C@H]2C(=O)N(C(C)CO)[C@@H]3C1=O (stereo partly drawn)
- z-score [1]: 0.629
- z-score [2]: 0.433 (inactive)
- z-score [3]: 0.273 (inactive)
- composite z-score [4]: -0.218 (inactive)
- z-score [5]: 0.578 (inactive)
- z-score [6]: -0.603 (inactive)
- z-score [7]: 0.17 (inactive)
- z-score [8]: -0.155 (inactive)
- z-score [9]: 0.0803
- composite z-score [10]: 0.226
- composite z-score [11]: -0.409 (inactive)
- composite z-score (XIP peptide (Xip251-270)): 0.291
- z-score [12]: 0.383
- z-score [13]: -3.67 (inactive)
- z-score [14]: 0.113 (inactive)
- z-score [15]: -0.0881 (inactive)

SMILES: O=C(N1CCCCC1)[C@@]1(Cc2ccccc2)COC(c2ccc(OCCCO)cc2)=N1
- z-score [1]: 0.271
- z-score [2]: -5.06 (inactive)
- z-score [3]: -0.949 (inactive)
- composite z-score [4]: -0.447 (inactive)
- z-score [5]: 0.258 (inactive)
- z-score [6]: 2.13 (inactive)
- z-score [7]: 0.401 (inactive)
- z-score [8]: 0.0519 (inactive)
- z-score [9]: 0.482
- composite z-score [10]: 0.284
- composite z-score [11]: 1.07 (inactive)
- composite z-score (XIP peptide (Xip251-270)): 0.819
- z-score [12]: -1.77
- z-score [13]: -5.09 (inactive)
- z-score [14]: -0.542 (inactive)
- z-score [15]: -0.344 (inactive)

SMILES: COC(=O)[C@]1(CCS(=O)(=O)c2ccccc2)N=C(c2ccc(OCCCO)cc2)O[C@@H]1c1ccccc1CN=[N+]=[N-]
- z-score [1]: -1.71
- z-score [2]: 1.69 (inactive)
- z-score [3]: -4.25 (inactive)
- composite z-score [4]: 1.09 (inactive)
- z-score [5]: 1.32 (inactive)
- z-score [6]: 1.91 (inactive)
- z-score [7]: 0.153 (inactive)
- z-score [8]: -1.14 (inactive)
- z-score [9]: -3.68
- composite z-score [10]: -0.0062
- composite z-score [11]: 0.867 (inactive)
- composite z-score (XIP peptide (Xip251-270)): 0.769
- z-score [12]: -2.2
- z-score [13]: -0.936 (inactive)
- z-score [14]: -0.375 (inactive)
- z-score [15]: -0.574 (inactive)

SMILES: O=C1NC(=O)C2C1C=CC(C(O)c1cc(C(F)(F)F)cc(C(F)(F)F)c1)N2Nc1ccc(Cl)cc1Cl (stereo not drawn)
- z-score [1]: -1.71
- z-score [2]: -4.29 (inactive)
- z-score [3]: -1.99 (inactive)
- composite z-score [4]: -0.195 (inactive)
- z-score [5]: 1.43 (inactive)
- z-score [6]: 1.1 (inactive)
- z-score [7]: -1.14 (inactive)
- z-score [8]: -1.13 (inactive)
- z-score [9]: -2.37
- composite z-score [10]: 0.214
- composite z-score [11]: 1.75 (inactive)
- composite z-score (XIP peptide (Xip251-270)): 0.154
- z-score [12]: 0.0295
- z-score [13]: -5.48 (inactive)
- z-score [14]: 1.15 (inactive)
- z-score [15]: 1.26 (inactive)

SMILES: O=C(CS)NCCCCCCNC(=O)[C@@H]1C[C@@H]2C(=O)N3CCC[C@H]3C(=O)N2[C@@H]1c1cccc(OCCO)c1
- z-score [1]: -0.306
- z-score [2]: -0.21 (inactive)
- z-score [3]: 0.832 (inactive)
- composite z-score [4]: -0.968 (inactive)
- z-score [5]: 0.42 (inactive)
- z-score [6]: -1.5 (inactive)
- z-score [7]: 0.743 (inactive)
- z-score [8]: 1.65 (inactive)
- z-score [9]: 0.356
- composite z-score [10]: 0.0022
- composite z-score [11]: 1.97 (inactive)
- composite z-score (XIP peptide (Xip251-270)): 0.864
- z-score [12]: 0.0153
- z-score [13]: -3.25 (inactive)
- z-score [14]: -1.31 (inactive)
- z-score [15]: -0.971 (inactive)

SMILES: CC=CC(O)C1C=CC2C(=O)N(c3ccccc3)C(=O)C2N1Nc1ccc([N+](=O)[O-])cc1 (stereo not drawn)
- z-score [1]: -0.0211
- z-score [2]: 0.0621 (inactive)
- z-score [3]: -0.156 (inactive)
- composite z-score [4]: -0.213 (inactive)
- z-score [5]: 0.71 (inactive)
- z-score [6]: -0.372 (inactive)
- z-score [7]: -1.19 (inactive)
- z-score [8]: -0.279 (inactive)
- z-score [9]: 0.0388
- composite z-score [10]: -0.0807
- composite z-score [11]: 0.542 (inactive)
- composite z-score (XIP peptide (Xip251-270)): 0.135
- z-score [12]: 1.01
- z-score [13]: -3.01 (inactive)
- z-score [14]: -0.263 (inactive)
- z-score [15]: -0.973 (inactive)

SMILES: O=C(O)[C@H]1C[C@H]2C(=O)N3CCC[C@H]3C(=O)N2[C@H]1c1cccc(OCCO)c1
- z-score [1]: 1.32
- z-score [2]: -0.361 (inactive)
- z-score [3]: 0.209 (inactive)
- composite z-score [4]: -0.117 (inactive)
- z-score [5]: -0.695 (inactive)
- z-score [6]: 0.43 (inactive)
- z-score [7]: 0.481 (inactive)
- z-score [8]: 0.896 (inactive)
- z-score [9]: 0.268
- composite z-score [10]: -0.0901
- composite z-score [11]: 0.25 (inactive)
- composite z-score (XIP peptide (Xip251-270)): 0.335
- z-score [12]: -0.0612
- z-score [13]: -3.62 (inactive)
- z-score [14]: -0.217 (inactive)
- z-score [15]: 0.0679 (inactive)

SMILES: O=C(O)[C@]1(Cc2ccccc2)N=C(c2ccc(OCCCO)cc2)O[C@@H]1c1ccccc1
- z-score [1]: 0.424
- z-score [2]: -1.13 (inactive)
- z-score [3]: 0.723 (inactive)
- composite z-score [4]: 0.84 (inactive)
- z-score [5]: -0.912 (inactive)
- z-score [6]: -0.002 (inactive)
- z-score [7]: 0.0717 (inactive)
- z-score [8]: 1.01 (inactive)
- z-score [9]: 1.09
- composite z-score [10]: -0.258
- composite z-score [11]: -0.243 (inactive)
- composite z-score (XIP peptide (Xip251-270)): 0.48
- z-score [12]: 1.24
- z-score [13]: -4.93 (inactive)
- z-score [14]: 0.282 (inactive)
- z-score [15]: 0.37 (inactive)
